tim23-1 inh: growth inhibitors of tim23-1 mutant yeast, primary screen, luminescence, uHTS; inhibition, % at 20 µM; S. cerevisiae tim23-1 growth, BacTiter-Glo luminescence, 24 h; AID 463212, 2010; 1.3% of 330,000 active;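 active = growth inhibition of the mutant yeast at or above 50%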;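 note: temperature-sensitive mutant grown at 25 °C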
TIM10 inh: growth inhibitors of isogenic TIM10 control yeast, primary screen, counter-screen for tim10-1 yeast inhibitor project, luminescence, uHTS; 1.4% of 330,000 active; S. cerevisiae TIM10 strain growth, BacTiter-Glo luminescence, 24 h; inhibition, % at 10 µM;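 active = inhibition of 40% or more at the single tested concentration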;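 note: wild-type TIM10 isogenic control strain grown at permissive 25 °C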
MPTP inh: mitochondrial permeability transition pore inhibitors, primary screen, biochemical, isolated mouse mitochondria, absorbance; Ca2+ swelling absorbance, 30 min; inhibition, % at 10 µM; 1.4% of 360,000 active;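 active = inhibition of 50% or more, scaled per plate between neutral and stimulator controls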
tim10-1 inh: growth inhibitors of tim10-1 mutant yeast, primary screen, luminescence, uHTS; 2.2% of 330,000 active; S. cerevisiae tim10-1 ts strain growth, BacTiter-Glo, 24 h; inhibition, % at 20 µM;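 active = inhibition of at least 40%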;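 note: mutant grown at 25 °C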
Mdm2 MdmX PPI: inhibitors of human Mdm2-MdmX association, primary screen, cell-based, luminescence, split luciferase, SaOS-2, uHTS. inhibition, % at 8 µM. 3% of 330,000 active. SaOS-2 split-luciferase Mdm2/MdmX complementation;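 active = inhibition of at least 50% at 8 µM in the primary screen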
Target sequence (O15151 whole entry, looked up): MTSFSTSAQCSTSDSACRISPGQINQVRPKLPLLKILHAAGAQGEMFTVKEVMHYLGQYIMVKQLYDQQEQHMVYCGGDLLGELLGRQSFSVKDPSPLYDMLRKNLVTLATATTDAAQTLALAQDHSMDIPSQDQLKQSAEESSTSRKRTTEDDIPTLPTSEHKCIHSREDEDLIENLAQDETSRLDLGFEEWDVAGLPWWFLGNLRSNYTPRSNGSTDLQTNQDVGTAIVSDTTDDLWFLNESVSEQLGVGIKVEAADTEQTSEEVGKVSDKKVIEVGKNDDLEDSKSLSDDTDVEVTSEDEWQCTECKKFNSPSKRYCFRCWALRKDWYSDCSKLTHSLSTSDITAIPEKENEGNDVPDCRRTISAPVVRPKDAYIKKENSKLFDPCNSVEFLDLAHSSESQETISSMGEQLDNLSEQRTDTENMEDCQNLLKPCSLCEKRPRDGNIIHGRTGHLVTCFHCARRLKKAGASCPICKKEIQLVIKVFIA
Target sequence (Q00987 whole entry, looked up): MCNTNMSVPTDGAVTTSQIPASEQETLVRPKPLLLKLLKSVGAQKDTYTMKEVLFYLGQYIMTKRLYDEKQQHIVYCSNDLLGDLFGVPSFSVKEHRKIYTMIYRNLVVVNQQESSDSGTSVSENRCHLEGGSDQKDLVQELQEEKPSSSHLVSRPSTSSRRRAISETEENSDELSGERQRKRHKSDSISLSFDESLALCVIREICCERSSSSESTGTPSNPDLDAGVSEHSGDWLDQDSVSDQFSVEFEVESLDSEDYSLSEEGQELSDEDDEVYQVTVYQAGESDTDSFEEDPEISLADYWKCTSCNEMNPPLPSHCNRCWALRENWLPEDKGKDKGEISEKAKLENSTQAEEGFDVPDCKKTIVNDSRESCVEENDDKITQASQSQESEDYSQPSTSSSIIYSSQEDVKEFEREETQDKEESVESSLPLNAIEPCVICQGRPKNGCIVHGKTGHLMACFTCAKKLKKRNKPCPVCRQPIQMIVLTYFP
tim10-1 confirm: growth inhibitors of tim10-1 mutant yeast, confirmation, single concentration, luminescence, S. cerevisiae; inhibition, % at 20 µM; shares compounds with tim10-1 inh; 56% of 7,400 active; S. cerevisiae tim10-1 ts strain growth, BacTiter-Glo, 24 h;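 active = inhibition of yeast growth at or above a set limit in either of two repeat tests at 20 µM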;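 note: tim10-1 mutant grown at permissive 25 °C to find synthetic lethal compounds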
Each line names hits and unclear results; the compound was inactive in the other large screens (follow-up assays come after a bar, where shown). An excerpt weighted towards active compounds, which were near 6.3% of everything screened.

CCCn1c2ccccc2c2cnn(CC(=O)NC3CCC(C)CC3)c(=O)c21 (stereo unspecified)	none
CC(C)Nc1nc(Cl)nc(NCCOc2ccccc2)n1	tim10-1 inh 40 | tim10-1 confirm inactive
C[C@@H](NC(=O)[C@@H]1CCCN1C(=O)[C@@H]1CCCN1C(=O)c1ccccc1)c1ccccc1	none (no result: tim23-1 inh, TIM10 inh, tim10-1 inh, Mdm2 MdmX PPI)
CC1CC(C)CN(S(=O)(=O)c2ccc(C(=O)Nc3nnc(-c4cccs4)o3)cc2)C1 (stereo unspecified)	tim10-1 inh 42 | tim10-1 confirm inactive
Nc1nc(SCc2ccccn2)c2ncn(C3OC(CO)C(O)C3O)c2n1 (stereo unspecified)	none (no result: tim23-1 inh, TIM10 inh, tim10-1 inh, Mdm2 MdmX PPI)
COc1ccc(NC(=O)C[C@H]2C(=O)N(C3CCCCC3)C[C@@H]2c2ccc(OC)cc2)cc1	none (no result: tim23-1 inh, TIM10 inh, tim10-1 inh, Mdm2 MdmX PPI)
CCCOc1ccccc1NC(=O)/C=C/C(N)=O	tim10-1 inh 62 | tim10-1 confirm 56
COC(=O)C1=CN(c2cccc(OCc3ccccc3)c2)C(N)=C(C#N)C1c1cccc(OC)c1OC (stereo unspecified)	none (no result: tim23-1 inh, TIM10 inh, tim10-1 inh, Mdm2 MdmX PPI)
CCn1nc(C(=O)Nc2nc(-c3ccccn3)cs2)c2ccccc2c1=O	none
Cc1ccc(S(=O)(=O)n2nc(OC(=O)c3ccco3)cc2N)cc1	tim10-1 inh 42 | tim10-1 confirm inactive
COC(=O)c1cc(Cl)ccc1NCC(N)c1ccccc1 (stereo unspecified)	none (no result: tim23-1 inh, TIM10 inh, tim10-1 inh, Mdm2 MdmX PPI)
COc1ccc(C(CNC(=O)c2cc(C)oc2C)N2CCOCC2)cc1 (stereo unspecified)	tim10-1 inh 45 | tim10-1 confirm inactive
COc1ccccc1NC(=O)COC(=O)Cn1cnc2c1c(=O)n(C)c(=O)n2C	none
O=C1CC(Sc2cccs2)C(=O)N1c1ccccc1 (stereo unspecified)	tim10-1 inh 42 | tim10-1 confirm 40
COC(=O)[C@H](NC(=O)c1cc(-c2ccccc2)sc1N)C(C)C	none (no result: tim23-1 inh, TIM10 inh, tim10-1 inh, Mdm2 MdmX PPI)
Cc1onc(-c2ccccc2)c1C(=O)Nc1ccc(NC(=O)c2c(-c3ccccc3)noc2C)cc1	none
COc1cc2c(cc1OC)C(COc1cccc(C(F)(F)F)c1)NCC2 (stereo unspecified)	tim10-1 inh 47 | tim10-1 confirm 47
CCCCCCOc1ccc(N2C(=O)CC(N3CCN(CCN=CC4C(=O)CC(C)(C)CC4=O)CC3)C2=O)cc1 (stereo unspecified)	tim10-1 inh 43 | tim10-1 confirm 41
COc1ccc(C(=O)N2CCCC(CO)(Cc3ccccc3C)C2)o1 (stereo unspecified)	tim10-1 inh 48 | tim10-1 confirm inactive
COc1ccc(-c2cc(-c3ccc(Cl)cc3)n[nH]2)c(O)c1	tim10-1 inh 41 | tim10-1 confirm 45
Cc1[nH][nH]c(=O)c1C(c1ccc(-c2cccc(C(=O)O)c2)o1)c1c(C)[nH][nH]c1=O	none
CCOc1cc(-c2cc(-c3ccc(C)cc3)nc(N)c2C#N)ccc1O	tim10-1 inh 42.5 | tim10-1 confirm inactive
CN1OC[C@@H]2CN(C(=O)CCc3ccccc3)[C@H](c3cccc(N4CCOCC4)c3)C[C@@H]21	none (no result: tim23-1 inh, TIM10 inh, tim10-1 inh, Mdm2 MdmX PPI)
Cc1onc(-c2c(Cl)cccc2Cl)c1C(=O)NC(=S)N1CCOCC1	none
CCOc1ccccc1C1N=C(c2ccc(OC)cc2)CC(c2ccccc2O)N1 (stereo unspecified)	tim10-1 inh 44 | tim10-1 confirm inactive
CNC(=O)c1ccsc1NC(=O)c1ccc(Cl)s1	tim10-1 inh 44 | tim10-1 confirm 32
CCOC(=O)c1c(C)[nH]c(C(=O)Nc2ccc3c(c2)OCO3)c1C	tim10-1 inh 43 (no result: MPTP inh) | tim10-1 confirm 32
Cc1ccc(Nc2nnc(C3C(=O)N(C)C4(C)CC3c3cc(Br)ccc3O4)s2)cc1 (stereo unspecified)	tim10-1 inh 45 | tim10-1 confirm inactive
Cc1ccccc1-c1n[nH]c(=S)n1Cc1ccccc1	tim10-1 inh 40 | tim10-1 confirm inactive
CCC(=O)N1CCC1(C)C(=O)NCc1ccccc1SC (stereo unspecified)	none (no result: tim23-1 inh, TIM10 inh, tim10-1 inh, Mdm2 MdmX PPI)
O=C(NC1CCC(=O)N(CCSc2ccccc2)CC1)OCc1ccccc1 (stereo unspecified)	tim10-1 inh 48 | tim10-1 confirm inactive
COc1ccc(C2CC(c3ccncc3)=NN2c2ccc(S(N)(=O)=O)cc2)cc1 (stereo unspecified)	none
C/C(=N\NC(=S)Nc1c(C)cccc1C)c1ccc(OC(F)F)cc1	tim10-1 inh 43 | tim10-1 confirm 41
CCc1nc2ccc(C(=O)N3CCN(c4ccccc4)CC3)cn2c1N(C)CCC(C)C	none (no result: tim23-1 inh, TIM10 inh, tim10-1 inh, Mdm2 MdmX PPI)
CCC(=O)N1CCC2(CC1)Oc1ccc(F)cc1C(=O)C21CC(c2ccc(Cl)cc2)=NO1 (stereo unspecified)	none
Cc1ccnc(Nc2nc(-c3ccc(F)cc3)cs2)c1	tim10-1 inh 42 | tim10-1 confirm inactive
COc1ccc(-c2nc3ccccc3n2Cc2ccc(C)cc2)cc1	none
COc1ccc(C(=O)C(C)N(C(=O)c2ccc(Cl)cc2Cl)N2C(=O)C3C4C=CC(C4)C3C2=O)cc1 (stereo unspecified)	tim10-1 inh 47 | tim10-1 confirm inactive
COc1ccc(S(=O)(=O)N/N=C(/C)c2ccc(Cl)cc2)cc1	tim10-1 inh 52 | tim10-1 confirm 44
Cc1nc2c(-c3ccc(F)cc3)c(C)nn2c(N2CCOCC2)c1C	tim10-1 inh 45 | tim10-1 confirm inactive
O=C(c1cc2c(c(-c3cccc(-c4ccc(F)cc4)c3)n1)[C@H](CCO)N(C(=O)c1ccc3c(c1)OCO3)C2)N1CCOCC1	none (no result: tim23-1 inh, TIM10 inh, tim10-1 inh, Mdm2 MdmX PPI)
N#CC1=C(SCC(=O)c2ccccc2)NC2=C(C(=O)CCC2)C1c1ccco1 (stereo unspecified)	tim10-1 inh 49 | tim10-1 confirm inactive
CC1(C(=O)Nc2cccc(OC(F)(F)F)c2)Cc2c(-c3ccc4c(c3)OCO4)ccnc2O1 (stereo unspecified)	none (no result: tim23-1 inh, TIM10 inh, tim10-1 inh, Mdm2 MdmX PPI)
Cc1ccc(S(=O)(=O)N(C)C[C@@H]2OCc3cnnn3CCCC(=O)N([C@@H](C)CO)C[C@@H]2C)cc1	none (no result: tim23-1 inh, TIM10 inh, tim10-1 inh, Mdm2 MdmX PPI)
CCN(CC)C(=O)C1=C(C)N(CCCN2CCCC2=O)C(=O)C(CC(=O)NCc2cccc3ccccc23)C1 (stereo unspecified)	none (no result: tim23-1 inh, TIM10 inh, tim10-1 inh, Mdm2 MdmX PPI)

From PubChem
